# In the library only some 3% were active in any assay of this set; here they are far more common.
# SENP8 block-1 = inhibitors of human SENP8 protease; Q96LD8; recombinant SENP8, Nedd8 substrate fluorescence; inhibition, % at 20 µM; 360,000 tested, 0.64% active; AID 602440; in the data active means inhibition mostly above about 40%, no sharp cut-off; inactive means mostly below about 27%
# SENP6 block = SENP6 protease inhibition; inhibition, % at 10 µM; 330,000 tested, 1.8% active; Recombinant SENP6 catalytic domain, aminoluciferin luminescence;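 active means inhibition above about 50% at the single tested dose, limit read from the data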;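 further: plate controls were DMSO wells with enzyme for no effect and DMSO wells lacking enzyme for full effect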
# C8 TRAIL sens = caspase-8 TRAIL sensitization; 360,000 tested, 1% active; AID 624354; NB7+C8 cells + TRAIL, ATPlite viability luminescence; inhibition (viability loss, TRAIL sensitization), % at 10 µM;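 active means compounds causing at least 50% loss of cell viability in the single-dose screen, relative to plate controls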
# SENP8 block-2 = blocks the human protease SENP8; Q96LD8; purified SENP8, Z-RLRGG-aminoluciferin cleavage, luminescence; inhibition, % at 10 µM; 330,000 tested, 1.2% active; in the data active means inhibition above about 50%
# PPC-1+TRAIL kill = compounds killing PPC-1 cancer cells with TRAIL present (potentiator screen, no TRAIL-free arm); 220,000 tested, 0.41% active; AID 1443; PPC-1 cells + TRAIL, ATPLite viability luminescence; cell killing (% activity), % at 4 µM or 5 µM;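 active means cell killing above 50% in the first pass at 4 µM, then a duplicate retest at 5 µM averaging 50% or more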;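 further: plate controls were cells with TRAIL plus DMSO for no effect and medium-only wells lacking cells for full effect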
# SENP7 block = inhibitors of human SENP7 protease | Q9BQF6 | recombinant SENP7, Z-RLRGG-aminoluciferin luminescence, 40 min | inhibition, % at 5 µM | 330,000 tested, 1.5% active | AID 434973;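 active means inhibition above about 50% at the single test dose, limit read from the data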;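 further: plate controls were DMSO with enzyme for no effect and no enzyme buffer wells for full effect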
# Target sequence (Q9BQF6 706-1050 limits assumed): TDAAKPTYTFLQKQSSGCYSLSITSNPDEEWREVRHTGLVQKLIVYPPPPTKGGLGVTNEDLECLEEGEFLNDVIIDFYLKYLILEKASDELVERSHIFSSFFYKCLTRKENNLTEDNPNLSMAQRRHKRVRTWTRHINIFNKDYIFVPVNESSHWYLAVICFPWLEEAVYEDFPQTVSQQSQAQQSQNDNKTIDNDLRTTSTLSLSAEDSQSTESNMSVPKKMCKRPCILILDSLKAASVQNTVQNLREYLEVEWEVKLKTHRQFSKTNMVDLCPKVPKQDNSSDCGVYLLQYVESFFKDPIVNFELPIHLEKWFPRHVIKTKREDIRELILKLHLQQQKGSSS
# SENP8 confirm = human SENP8 inhibition, confirmed | 6,200 tested, 40% active | shares compounds with SENP7 block | inhibition, % at 12.5 µM | Recombinant SENP8, Z-RLRGG-aminoluciferin luminescence, 60 min;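 active means mean inhibition across replicates above about 50%, limit read from the data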
# SENP6 confirm = confirmation of human SENP6 protease inhibitors; recombinant SENP6, Z-RLRGG-aminoluciferin luminescence; inhibition, % at 12.5 µM; shares compounds with SENP7 block; 6,200 tested, 58% active; AID 488915
# SENP7 conf = confirmation of human SENP7 protease inhibitors; recombinant SENP7, Z-RLRGG-aminoluciferin luminescence, 40 min; 6,200 tested, 69% active; shares compounds with SENP7 block; inhibition, % at 12.5 µM
# Casp3 select = caspase-3 inhibition (SENP selectivity assay) | AID 488918 | shares compounds with SENP7 block | 6,200 tested, 60% active | purified caspase-3, Z-DEVD-aminoluciferin luminescence, 60 min | inhibition, % at 12.5 µM;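 active means mean inhibition above about 50%, limit read from the data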;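 further: plate controls were enzyme with DMSO for no effect and wells without caspase-3 for full effect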
# Target sequence (P42574 28-227 limits assumed): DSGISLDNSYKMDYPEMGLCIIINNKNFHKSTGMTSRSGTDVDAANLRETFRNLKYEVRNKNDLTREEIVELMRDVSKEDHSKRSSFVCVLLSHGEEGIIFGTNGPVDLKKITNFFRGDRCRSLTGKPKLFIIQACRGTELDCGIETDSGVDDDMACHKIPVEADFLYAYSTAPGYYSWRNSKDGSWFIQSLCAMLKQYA
# SENP luc ctr = counter-screen for SENP inhibitors: luminescence interference; inhibition, % at 12.5 µM; Pre-incubated SENP8/Z-RLRGG-aminoluciferin, luciferase luminescence interference; 6,200 tested, 39% active; AID 488919; shares compounds with SENP7 block;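 active means mean inhibition above about 50% when retested at one dose, limit read from the data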;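 further: plate controls were DMSO wells with completed reaction for no effect and substrate without enzyme for full effect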
# * marks the source's active call; other numbers are inactive results; i = inactive; / = no result shown.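 How the source made its calls, unless noted: active means mean inhibition above about 50% in the one-dose retest (limit read from the data); inactive means the rest.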
SMILES,SENP8 block-1,SENP6 block,C8 TRAIL sens,SENP8 block-2,PPC-1+TRAIL kill,SENP7 block,SENP8 confirm,SENP6 confirm,SENP7 conf,Casp3 select,SENP luc ctr
COc1ccc2c(c1)Cc1sc(NC(=O)c3cccs3)nc1-2,15,92*,0,96*,14,94*,67*,75*,99*,77*,29
O=C(CN1C(=O)c2ccccc2S1(=O)=O)c1ccc(Cl)cc1Cl,-2,67*,67*,72*,/,8,73*,77*,84*,50*,9
CC(=O)NC(CC(C)C)C(=O)NC(CO)C(=O)NC(CCC(=O)O)C(=O)NC(C)C(=O)NC(CC(C)C)C(N)=O (centres undefined),11,0,-2,0,/,2,/,/,/,/,/
O=C(Cc1ccc(Cl)cc1)Nc1ccccn1,9,7,18,4,/,6,/,/,/,/,/
O=C(NNC(=O)c1ccc2ccccc2c1O)c1cccs1,-196,26,-3,9,/,-2,/,/,/,/,/
COC(=O)c1cccc(NC(=O)c2ccccc2)c1,13,-4,8,-9,12,0,/,/,/,/,/
NC(=S)Nc1cccc2cc3ccccc3cc12,-264,61*,16,49,30,19,51*,60*,74*,28,61*
O=C(Nc1ccccn1)c1cc2ccccc2cc1O,3,77*,5,75*,/,52*,6,33,50,38,3
O=C(NC1CC1)c1ccc(CSCc2ccc(Cl)cc2)o1,27,/,-3,/,/,/,/,/,/,/,/
O=C(CC1c2cc(F)ccc2C=C(c2ccsc2)N1c1ccc(C#CCCO)cc1)c1ccco1 (centres undefined),-35,/,-2,/,/,/,/,/,/,/,/
O=C(Nc1ccc2ccccc2n1)c1ccc(Cl)cc1,0,56*,31,50*,/,72*,25,48,59*,59*,16
O=C(N/N=C/c1c(Cl)cccc1Cl)c1ccc(F)cc1,3,-16,-2,-9,-7,-9,/,/,/,/,/
Cc1ccc(Oc2ccc(NC(=O)c3ccco3)cc2)cc1,-143,13,-7,-14,21,5,/,/,/,/,/
O=C(CSc1nnc(-c2ccccc2F)n1C1CC1)Nc1cccnc1Cl,12,5,-3,-2,28,8,/,/,/,/,/
Cc1cccc(-c2noc(-c3ccc4c(c3)OCO4)n2)c1,-10,82*,61*,70*,34,101*,4,38,47,37,30
c1ccc(-c2ccc(-c3ccncn3)cc2)cc1,-99,61*,38,51*,/,84*,6,16,32,26,11
Cc1ccc(/C=N\NC(=O)C2CC(=O)N(c3ccccc3)C2)o1 (centres undefined),10,15,-8,1,20,-2,/,/,/,/,/
N/C(=N\OC(=O)c1ccc(Br)cc1)c1cccc([N+](=O)[O-])c1,8,22,-3,-19,/,16,/,/,/,/,/
Cc1nnsc1NC(=O)OCc1ccccc1Cl,15,55*,-11,12,-7,-5,35,36,63*,37,44
Cc1cc(C)cc(OCC(=O)OCC(=O)N2CCc3ccccc32)c1,0,-8,19,-6,/,10,/,/,/,/,/
O=C(CNC(=O)N1CC(=O)Nc2ccccc21)Nc1cc(Cl)ccc1Cl,4,-7,0,1,/,3,/,/,/,/,/
COC(=O)c1ccc2c(c1O)C(=O)c1ccccc1C2=O,27,71*,37,44,7,44,41,55*,66*,74*,10
Cc1ccc(C)c(Nc2nc(N)c3ccccc3n2)c1,-119,58*,35,46,24,49,27,30,75*,65*,44
COc1ccc2nc(Nc3ccccc3)sc2c1,-1,56*,52*,70*,49,84*,88*,88*,98*,61*,84*
CCN(C(=S)Nc1cccnc1)c1cccc2ccccc12,-376,87*,-2,51*,26,54*,-8,-4,-1,-1,-5
SMILES,SENP8 block-1,SENP6 block,C8 TRAIL sens,SENP8 block-2,PPC-1+TRAIL kill,SENP7 block,SENP8 confirm,SENP6 confirm,SENP7 conf,Casp3 select,SENP luc ctr
COc1ccc(NC(=O)c2cc(-c3ccccc3Cl)on2)cc1OC,28,0,-2,2,/,-1,/,/,/,/,/
Cc1ccc(CNC(=O)c2ccc(CNS(=O)(=O)c3ccc4c(c3)C(C)(C)C(=O)N4C)cc2)o1,19,-26,-10,5,/,1,/,/,/,/,/
Cc1csc2c(N3CCN(C(=S)Nc4ccc(F)cc4F)CC3)ncnc12,14,-19,14,10,-7,1,/,/,/,/,/
Cc1ccc(/C(N)=N/OC(=O)c2ccc3c(c2)OCO3)cc1,2,71*,40,60*,25,42,24,43,87*,81*,20
O=C(Nc1ccccc1C(F)(F)F)c1cc2ccccc2o1,17,73*,25,66*,/,68*,60*,71*,92*,74*,67*
Cc1cc(C(=O)COC(=O)c2ccncc2)c(C)n1Cc1ccco1,5,-6,33,-10,5,6,/,/,/,/,/
Cc1ccc(NC(=O)/C(Cl)=C\c2ccccc2)cc1,17,94*,23,86*,/,91*,83*,87*,100*,84*,75*
CC(/C=N/NC(=O)c1cccc(F)c1)=C\c1ccccc1,-3,83*,48,67*,/,79*,76*,78*,95*,82*,71*
O=C(Nc1ccc2ccccc2c1)c1ccccc1O,-130,99*,72*,96*,/,96*,94*,96*,102*,92*,64*
CN(Cc1ccccc1F)C(=O)CN1C(=O)NC2(CCc3ccccc32)C1=O (centres undefined),22,-11,-19,-9,/,-4,/,/,/,/,/
Cc1ccc(Cl)cc1NC1=C/C(=N\S(=O)(=O)c2cccs2)c2ccccc2C1=O,85*,75*,92*,78*,-7,76*,82*,96*,77*,85*,0
O=C(NNC(=O)c1cc2ccccc2cc1O)c1cccs1,-17,93*,6,95*,/,87*,97*,98*,102*,97*,91*

# Assay outcomes: PubChem BioAssay, Sanford-Burnham Center for Chemical Genomics
